Source: article PMC5540273 (PLoS ONE, 2017)

Key:
Details in all cases: concentration: 1 μM, replicates: in singlicate; n = 1
QSK = system: QSK
RAF1 = system: RAF1
RET = system: RET
RIOK1 = system: RIOK1
RIOK2 = system: RIOK2
RIOK3 = system: RIOK3
RIPK1 = system: RIPK1
RIPK2 = system: RIPK2
RIPK4 = system: RIPK4
RIPK5 = system: RIPK5
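Note: KINOMEscan kinase panel screen.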

O=C1NC(=O)C(N2CCc3ccccc32)=C1c1ccccc1Cl [SB-373598]
%Inh (QSK): 4% | %Inh (RAF1): 25% | %Inh (RET): 3% | %Inh (RIOK1): 19% | %Inh (RIOK2): 4% | %Inh (RIOK3): 1% | %Inh (RIPK1): 0% | %Inh (RIPK2): 10% | %Inh (RIPK4): 12% | %Inh (RIPK5): 0%

Cc1c(O)cccc1Nc1ccnc2ccc(C(F)(F)F)cc12.Cl [GW466413]
%Inh (QSK): 3% | %Inh (RAF1): 23% | %Inh (RET): 24% | %Inh (RIOK1): 34% | %Inh (RIOK2): 2% | %Inh (RIOK3): 0% | %Inh (RIPK1): 3% | %Inh (RIPK2): 21% | %Inh (RIPK4): 0% | %Inh (RIPK5): 0%

COc1ccc(Nc2nccc(NCCNC(=O)Nc3ccccc3F)n2)cc1 [GSK1379901]
%Inh (QSK): 3% | %Inh (RAF1): 20% | %Inh (RET): 17% | %Inh (RIOK1): 40% | %Inh (RIOK2): 0% | %Inh (RIOK3): 39% | %Inh (RIPK1): 33% | %Inh (RIPK2): 22% | %Inh (RIPK4): 11% | %Inh (RIPK5): 6%
